Measured values reported in PubChem BioAssay (NCI).
The panel holds about 83,000 compounds, 20% with a hit somewhere; the sample as a whole holds those more often.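 Percent growth is the endpoint: 0 to 100 indicates growth inhibition (40 means 60% inhibition), 0 means no net growth, and negative values indicate cell death.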 Active and inactive are the calls of the source. The calls were made as follows: active = growth percent below 10; inactive = the rest.

Columns and labels:
Assay in all cases: NCI-60 one-dose screen, 48 h (100 = growth as untreated, 0 = no growth, -100 = all killed)
Settings in all cases: 10 µM unless noted
DU-145 prostate = test system: DU-145 prostate
K-562 leukemia = test system: K-562 leukemia
MALME-3M melanoma = test system: MALME-3M melanoma
MDA-MB-231 breast = test system: MDA-MB-231 breast
RXF 393 renal = test system: RXF 393 renal
SF-268 CNS = test system: SF-268 CNS
SF-295 CNS = test system: SF-295 CNS
SF-539 CNS = test system: SF-539 CNS
UACC-257 melanoma = test system: UACC-257 melanoma
M14 melanoma = test system: M14 melanoma

Measured: growth

c1ccc(Nc2ccc(Nc3nc(-c4ccccc4)nc4ccccc34)cc2)cc1
active: K-562 leukemia 6.16%
inactive: DU-145 prostate 75.1% | MALME-3M melanoma 109% | MDA-MB-231 breast 63% | RXF 393 renal 83% | SF-268 CNS 93.6% | SF-295 CNS 55.9% | SF-539 CNS 86.2% | UACC-257 melanoma 100% | M14 melanoma 76%

N/C(=N\c1nc2ccccc2s1)NC(=O)Nc1ccccc1Cl
active: K-562 leukemia 6.5% | RXF 393 renal -13.9% | SF-295 CNS 9.08% | SF-539 CNS -14.2%
inactive: DU-145 prostate 21.8% | MALME-3M melanoma 63.3% | MDA-MB-231 breast 42.1% | SF-268 CNS 60.9% | UACC-257 melanoma 62.3% | M14 melanoma 13.4%

O=C(c1ccccc1)C(CN1CCCCC1)c1ccccc1 (stereo not given)
inactive: DU-145 prostate 23.2% | MDA-MB-231 breast 22.6% | RXF 393 renal 42.4% | SF-268 CNS 58.6% | SF-295 CNS 98.8% | UACC-257 melanoma 25.6%
active: K-562 leukemia 0.176% | MALME-3M melanoma -3.92% | SF-539 CNS -15.7% | M14 melanoma -74.3%

OCCCc1n(Cc2ccc3ccccc3c2)c2ccccc2[n+]1Cc1ccc2ccccc2c1
inactive: DU-145 prostate 48.1% | RXF 393 renal 14.6% | SF-268 CNS 22.5% | SF-295 CNS 32.8% | SF-539 CNS 18.1%
active: K-562 leukemia 9.14% | MALME-3M melanoma -11.2% | MDA-MB-231 breast -17.7% | UACC-257 melanoma -14.1% | M14 melanoma 3%

CC1c2ccccc2-c2ccccc2N1C (stereo not given)
inactive: DU-145 prostate 110% | K-562 leukemia 88.3% | MALME-3M melanoma 99.4% | MDA-MB-231 breast 97.4% | RXF 393 renal 116% | SF-268 CNS 105% | SF-295 CNS 109% | SF-539 CNS 50.2% | UACC-257 melanoma 114% | M14 melanoma 106%

COP(=O)(OC)C(c1ccc(O)cc1)(c1ccc(O)cc1)c1ccc(O)cc1
inactive: DU-145 prostate 105% | K-562 leukemia 90.6% | MALME-3M melanoma 127% | MDA-MB-231 breast 93.7% | RXF 393 renal 67.2% | SF-268 CNS 106% | SF-295 CNS 82.7% | SF-539 CNS 107% | UACC-257 melanoma 100% | M14 melanoma 86%

N#Cc1ccccc1C#Cc1ccccc1C#Cc1ccc(OCCCCCCOc2ccc(C#Cc3ccccc3C#Cc3ccccc3C#N)cc2)cc1
inactive: DU-145 prostate 111% | K-562 leukemia 96.7% | MALME-3M melanoma 102% | MDA-MB-231 breast 88.5% | RXF 393 renal 97.7% | SF-268 CNS 115% | SF-295 CNS 106% | SF-539 CNS 97.6% | UACC-257 melanoma 103% | M14 melanoma 85.8%

Cc1onc(-c2ccccc2Cl)c1C(=O)N[C@@H]1C(=O)N2[C@@H]1SC(C)(C)[C@@H]2C(=O)O
inactive: DU-145 prostate 123% | K-562 leukemia 91.6% | MALME-3M melanoma 94.2% | MDA-MB-231 breast 113% | RXF 393 renal 115% | SF-268 CNS 110% | SF-295 CNS 104% | SF-539 CNS 112% | UACC-257 melanoma 108% | M14 melanoma 98.2%

Cc1cc2c(cc1C)[n+](Cc1ccc3ccccc3c1)cn2Cc1ccc2ccccc2c1
active: DU-145 prostate -89.5% | K-562 leukemia -57.3% | MALME-3M melanoma -78.7% | MDA-MB-231 breast -75.7% | RXF 393 renal -87% | SF-268 CNS -81.2% | SF-295 CNS -80.9% | SF-539 CNS -93.2% | UACC-257 melanoma -55.6% | M14 melanoma -78.8%

CC12CCC3C(=CCc4cc(O)ccc43)C1CCC2=O (stereo not given)
inactive: DU-145 prostate 115% | K-562 leukemia 91.5% | MALME-3M melanoma 90.5% | MDA-MB-231 breast 102% | RXF 393 renal 113% | SF-268 CNS 106% | SF-295 CNS 92% | SF-539 CNS 102% | UACC-257 melanoma 113% | M14 melanoma 105%

O=C(C(=O)N1CCOCC1)c1cn(CCCn2cc(C(=O)C(=O)N3CCOCC3)c3ccccc32)c2ccccc12
inactive: DU-145 prostate 115% | K-562 leukemia 111% | MALME-3M melanoma 99.8% | MDA-MB-231 breast 93.4% | RXF 393 renal 119% | SF-268 CNS 105% | SF-295 CNS 106% | SF-539 CNS 102% | UACC-257 melanoma 107% | M14 melanoma 101%

O=C(CNC(=O)c1cccc2ccccc12)Nc1ccccc1Oc1cccc(O)c1
inactive: DU-145 prostate 17.1% [5 µM] | MALME-3M melanoma 63.6% [5 µM] | MDA-MB-231 breast 48.9% [5 µM] | SF-268 CNS 49.9% [5 µM] | UACC-257 melanoma 45% [5 µM]
active: K-562 leukemia 9.03% [5 µM] | RXF 393 renal -19% [5 µM] | SF-295 CNS 3.33% [5 µM] | SF-539 CNS -18.4% [5 µM] | M14 melanoma -8.22% [5 µM]
